# NPC1 prom act: activates the NPC1 promoter; Potency, µM (highest dose often 9.22 µM), without a hit: top-dose activation, usual class: activators; Huh7 NPC1 promoter luciferase reporter, 24 h; 320,000 tested, 2.4% active; also: % of control where 0% means no effect; nearly all actives have a fitted effect of over 60% in size
#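 Luciferase expression driven by the NPC1 promoter was measured in stably transfected Huh7 cells after a 24 h compound incubation, using a luciferase reagent and a luminescence read.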
# SMN2 splice up: enhancers of SMN2 splice variant expression | HEK293 SMN2-luciferase splicing reporter, luminescence, 30-36 h | Potency, µM (doses to about 46.1 µM), inactives show top-dose activity change, positive = activation, hits mostly activators | 210,000 tested, 2.8% active; also: % of control where 0% means no effect; nearly all actives have a fitted effect of over 55% in size
#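 qHTS luciferase splicing reporter: luminescence rises when SMN2 exon 7 is included in transfected HEK293 cells. Compound exposure lasted 30-36 h at 37C, with 4.5 mM final sodium butyrate as control, followed by a ONE-Glo read.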
# Rab9 promoter act: Rab9 promoter activation; Huh7 Rab9 promoter-luciferase reporter, luminescence, 24 h; Potency, µM (doses to about 9.22 µM), for the others: at the top dose activation, negative = inhibition, actives largely listed as activators; 320,000 tested, 2.8% active; also: % of control where 0% means no effect; nearly all actives have a fitted effect of over 60% in size
#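 Luciferase signal after 10 min detection reagent at ambient indicates Rab9 promoter upregulation; stably transfected Huh7 cells were treated 24 h with compound in DMSO at 37 °C, 5% CO2.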
# ELG1 repair inh: ELG1-dependent DNA repair inhibition; Potency, µM (series often up to 46.1 µM), for the others: top-dose activity change, negative = inhibition, hits mostly inhibitors; HEK293T ELG1-luciferase reporter, luminescence, 16 h; DNA damage induced by 5-fluorouridine; 330,000 tested, 2.3% active; also: % is scaled to controls: 0 for no effect and ±100 for the full control effect; nearly all actives have a fitted effect of over 55% in size
#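 DMSO vehicle served as the neutral condition. Each well held 2,000 cells given 5-fluorouridine plus compound; after 16 hr at 37 °C/5% CO2, ONE-Glo was added and luciferase measured 30 min later.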
# ELG1 genotox: induces genotoxicity in HEK293T cells with luciferase-tagged ELG1; AID 504466; 330,000 tested, 1.3% active; HEK293T ELG1-luciferase reporter, luminescence, 16 h; Potency, µM (titrated, usually from 46 µM), for the others: at the highest dose activity change, positive = activation, usual class: activators; also: % of control where 0% means no effect; nearly all actives have a fitted effect of over 60% in size
#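 ELG1-luciferase HEK293T cells, 2,000/well; compound pinned in; 16 hr, 37 °C, 5% CO2; ONE-Glo, 30 min RT; luminescence on CCD imager.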
# FLuc counter: firefly luciferase modulation, counter-screen for miR-21 project; purified FLuc, Km substrates, luminescence inhibition; Potency, µM (series often up to 57.5 µM), inactives show at the highest dose activity change, negative = inhibition, most hits filed as inhibitors; 360,000 tested, 6.9% active; AID 588342;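 also: plate controls were vehicle for no effect and reference inhibitor for full effect; nearly all actives have a fitted effect of over 55% in size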
# Target sequence (P08659 whole entry, looked up): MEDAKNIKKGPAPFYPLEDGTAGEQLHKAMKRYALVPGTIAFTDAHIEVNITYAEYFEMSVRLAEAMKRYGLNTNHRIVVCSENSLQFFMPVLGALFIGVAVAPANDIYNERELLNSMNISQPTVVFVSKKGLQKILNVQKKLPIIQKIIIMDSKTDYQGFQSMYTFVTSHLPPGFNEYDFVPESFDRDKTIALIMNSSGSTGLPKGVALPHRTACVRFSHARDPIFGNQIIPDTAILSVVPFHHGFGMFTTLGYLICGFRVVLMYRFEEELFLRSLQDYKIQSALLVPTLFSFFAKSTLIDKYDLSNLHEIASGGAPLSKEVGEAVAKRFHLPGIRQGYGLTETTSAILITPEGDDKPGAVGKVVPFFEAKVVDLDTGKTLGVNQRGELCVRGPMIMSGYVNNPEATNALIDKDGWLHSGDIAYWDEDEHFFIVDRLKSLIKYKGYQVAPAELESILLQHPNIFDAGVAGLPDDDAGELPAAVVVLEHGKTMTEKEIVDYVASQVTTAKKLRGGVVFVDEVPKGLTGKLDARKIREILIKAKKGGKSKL
#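 Purified P. pyralis luciferase, 10 nM final, with Km-level 10 uM D-luciferin and 10 uM ATP in 50 mM Tris acetate pH 7.5, 10 mM Mg acetate, 0.01% Tween-20, 0.05% BSA; 6-point qHTS titration about 60 µM downward; luminescence read.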
# * marks the source's active call; other numbers are inactive results; ? = inconclusive; . = no result given; [ ] = another dose, or the depositor's remark. Most compounds without a hit are left out; they make up all but 9.3% or so of the library. Calls follow the shape of the dose curve; as a rule, active = well fitted curve in the direction sought with a large enough effect; inconclusive = small, poorly fitted or top-dose-only effect, or another doubt; inactive = no such curve, though single readings can be large; an effect the other way counts as inactive or inconclusive. Potency is read from the fitted curve at half-maximal effect.
SMILES,NPC1 prom act,SMN2 splice up,Rab9 promoter act,ELG1 repair inh,ELG1 genotox,FLuc counter
C/C(=N/NC(=O)c1ccc2c(c1)OCO2)c1ccc(NC(=O)C(F)(F)F)cc1,?,79%,?,?,16%,1%
C=CCNC(=O)CSc1nc2sc3c(c2c(=O)n1CCCOC)CCC3,-4%,.,5%,-20%,1%,-1%
N=c1ccn(Cc2c(Cl)cccc2Cl)cc1,-33%,.,-37%,12µM*,1%,4%
COc1cc(NC(=O)c2ccccc2OCc2ccccc2)cc(OC)c1OC,-5%,.,6%,16µM*,-6%,0%
CCn1cc(Br)c(C(=O)Nc2cccc(SC)c2)n1,25%,35µM*,?,?,?,24µM*
CCOC(=O)Cc1csc(/N=C/c2c(O)n(-c3ccc(C)c(C)c3)c(=O)c3ccccc23)n1,-14%,-21%,-7%,-7%,-2%,-1%
COc1ccc(-c2cccc(C(=O)Nc3cccc(C(=O)O)c3)c2)cc1,3.2µM*,14µM*,3.2µM*,?,?,12µM*
CC(C)/C=C1\CC/C(=C\c2cccnc2)C1=O,3%,-34%,1%,?,2%,17µM*
Cc1cc(C)n(C(=O)CNC(=O)c2cccs2)n1,0%,21%,4%,4%,1%,-1%
O=C(/C=C/Nc1ccccc1)c1ccc(Oc2ncccn2)cc1,1.4µM*,?,2.2µM*,?,?,2.1µM*
O=C(Nc1ccc(Cl)cn1)c1ccc(Oc2ccccc2)cc1,1.3µM*,.,2.2µM*,?,?,3.4µM*
COc1ccc(CN(CC2CCCO2)S(=O)(=O)c2ccc(C(=O)O)cc2)cc1OC (stereo not given),-2%,11%,0%,?,2%,1%
Clc1ccc(-c2nnc3ccccn23)cc1,1%,10%,-2%,15%,5%,-2%
CCOc1ccc(N(CC(=O)NCc2ccccc2C)S(C)(=O)=O)cc1,3.2µM*,.,?,?,?,13µM*
N#Cc1ccc(OCC(=O)NC2CCCCCC2)cc1,.,.,.,?,1%,.
COc1ccc(C(=O)Nc2ccc(OC)c(OC)c2)cc1,?,11µM*,?,?,?,12µM*
CCOc1ccc(NC(=O)Nc2nc(SCC)ns2)cc1,0%,.,-4%,-20%,-10%,?
C[C@H](NC(=O)c1ccccc1)C(=O)N1CCN(Cc2ccc3c(c2)OCO3)CC1,.,.,.,1%,0%,.
CCc1cc(C(=O)OC)c(NC(=O)CC2SC(N)=NC2=O)s1 (stereo not given),0%,-4%,-5%,14%,4%,?
Cc1ccc2nc(SCn3nnc4ccccc4c3=O)[nH]c2c1,2.5µM*,2.8µM*,1.8µM*,?,?,4.8µM*
Cc1nc(NCc2ccccn2)c2ccccc2n1,-8%,.,-19%,?,19%,-1%
O=C(Cc1ccc([N+](=O)[O-])cc1)NCc1ccncc1,-3%,3%,-12%,3%,1%,0%
Clc1ccc(-c2nc3nc4ccccc4nc3n2Cc2ccco2)cc1,0%,18µM*,4%,?,23µM*,?
Cc1onc(-c2c(Cl)cccc2Cl)c1C(=O)N1CCc2ccccc2C1,-1%,-14%,0%,-10%,-5%,1%
COC(=O)CSc1ccc(S(=O)(=O)N2CCCCCC2)cc1[N+](=O)[O-],-8%,-5%,5%,10µM*,0%,-2%
SMILES,NPC1 prom act,SMN2 splice up,Rab9 promoter act,ELG1 repair inh,ELG1 genotox,FLuc counter
CCN(CC)S(=O)(=O)c1cccc(NC(=O)C(=O)c2c(-c3ccccc3)cc3ccccn23)c1,1%,-39%,3%,16µM*,-17%,3%
Cc1ccc(NC(=O)c2cccc(N3CCCS3(=O)=O)c2)cc1C,.,.,.,.,.,19µM*
Cc1ccc(-c2nc(-c3ccccn3)no2)cc1Cl,0.35µM*,.,0.32µM*,?,?,0.13µM*
Cc1cc(C)nc(SC/C=C/c2ccccc2)n1,11%,.,12%,?,11%,?
COC(=O)COc1nsnc1N1CCOCC1,-1%,6%,6%,13%,0%,0%
O=C(O)c1cccc(NC(=O)C2C3C=CC(C3)C2C(=O)OCC(F)(F)C(F)F)c1 (stereo not given),-2%,-7%,5%,21%,6%,17µM*
Cc1cc(C)nc(Nc2n[nH]c(-c3cccc4ccccc34)n2)n1,26%,-12%,30%,?,3%,12µM*
O=C(OCc1nc2ccccc2[n+]([O-])c1C(=O)c1ccccc1)c1cccnc1,1%,.,-9%,-9%,-1%,-1%
Cc1nnsc1C(=O)N/N=C/c1c(F)cccc1Cl,2%,2%,12%,-3%,1%,-1%
COc1cccc(C(=O)N=c2sc3cc(S(C)(=O)=O)ccc3n2C)c1,?,7%,3.5µM*,?,?,-14%
COc1ccc(CNC(=O)Cn2ccc(NC(=O)OCc3ccccc3)nc2=O)cc1,-4%,.,-8%,4%,3%,0%
CCOCCCNc1nc(C(F)(F)F)nc2c1nnn2Cc1ccccc1Cl,-2%,.,-6%,18µM*,-6%,1%
CCN(CC)S(=O)(=O)c1ccc(N2CCN(S(=O)(=O)c3ccc4c(c3)OCCO4)CC2)nc1,-3%,-37%,-3%,9.2µM*,-6%,2%
C/C(=N\Nc1ccc([N+](=O)[O-])cc1)c1cccc(N)c1,?,?,?,8%,14%,19µM*
O=C(CNC(=O)Cc1ccccc1)NCc1cccc(C(F)(F)F)c1,1%,.,0%,12%,0%,3%
COc1ccc(C2=NOC(Cn3nc(-c4ccccc4)cc3C(=O)NCc3ccco3)C2)cc1 (stereo not given),.,.,.,-29%,-4%,.
[O-]/C(=C(\C(=S)Nc1ccc(SC(F)F)cc1)[n+]1ccccc1)c1ccc(Cl)cc1Cl,-9%,-78%,-7%,15µM*,-1%,-9%
COc1ccc(NC(=O)NCc2cccn2Cc2ccc(F)cc2)cc1OC,.,2%,.,.,.,0%
O=C(/C=C/c1ccc(Cl)cc1)c1cccnc1,2%,-8%,-4%,?,14%,21µM*
CCN1C(=O)[C@H]2[C@H]3CN=C(SCc4ccc(C(=O)OC)cc4)N3[C@@](CC)(C(=O)OC)[C@H]2C1=O,.,.,.,14%,-2%,.
O=C(NCc1ccco1)c1ccc(Cl)c(S(=O)(=O)N2CCCC2)c1,-1%,.,12%,0%,-1%,.
COCCN(Cc1nc(-c2ccc(-c3ccccc3)cc2)oc1C)C(C)C,-20%,.,?,?,0.92µM*,9.5µM*

# High-throughput results: PubChem BioAssay, National Center for Advancing Translational Sciences (NCATS)
